Reference: PubChem BioAssay AID1159580 (chemical genetic matrix, 2015)
The campaign covered roughly 5,500 compounds. About 2,000 (36%) were called active. Inconclusive results (about 18%) are left out. Rule as the data show it: active = normalized growth mostly below about 0.91 (no sharp cut-off); inconclusive = no clear call, values can overlap the other calls; inactive = mostly above about 0.92. The list shows a part of the results.

Test: chemical genetic growth profiling, strain panel (AID 1159580);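 also: tested at 20 µM; growth read once vehicle control cultures reached saturation at 30 °C; 1 = growth at the plate median or of vehicle wells; lower values mean less growth of the strain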
Details: growth OD

Measured: normalized growth

CCCCCCCCCCCCCC(=O)OC1C(C)C2(O)C(C=C(CO)CC3(O)C(=O)C(C)=CC32)C2C(C)(C)C12OC(C)=O (centres undefined)
inactive: S. cerevisiae deletion strains, locus YJR043C, strain POL32, active compounds read low 1.03 | S. cerevisiae deletion strains, locus YJR075W, strain HOC1, active compounds read low 1 | S. cerevisiae deletion strains, locus YKL009W, strain mrt4, active compounds read low 0.973 | S. cerevisiae deletion strains, locus YKL068W, active compounds read low 1.01 | S. cerevisiae deletion strains, locus YKL085W, strain MDH1 (second series), active compounds read low 0.966 | S. cerevisiae deletion strains, locus YKL085W, strain MDH1, active compounds read low 0.966 | S. cerevisiae deletion strains, locus YKL160W, strain elf1, active compounds read low 1 | S. cerevisiae deletion strains, locus YKL190W, strain CNB1, active compounds read low 1.02 | S. cerevisiae deletion strains, locus YKR001C, strain vps1, active compounds read low 0.981 | S. cerevisiae deletion strains, locus YKR026C, strain gcn3, active compounds read low 0.964 | S. cerevisiae deletion strains, locus YKR091W, strain srl3, active compounds read low 0.979 | S. cerevisiae deletion strains, locus YLL001W, strain dnm1, active compounds read low 0.991 | S. cerevisiae deletion strains, locus YLL026W, active compounds read low 0.988 | S. cerevisiae deletion strains, locus YLL041C, strain sdh2, active compounds read low 0.984 | S. cerevisiae deletion strains, locus YLR027C, strain aat2, active compounds read low 0.992 | S. cerevisiae deletion strains, locus YLR039C, strain RIC1, active compounds read low 1.06 | S. cerevisiae deletion strains, locus YLR058C, strain SHM2, active compounds read low 0.996 | S. cerevisiae deletion strains, locus YLR102C, strain apc9, active compounds read low 0.998 | S. cerevisiae deletion strains, locus YLR221C, strain rsa3, active compounds read low 0.972 | S. cerevisiae deletion strains, locus YLR258W, strain gsy2, active compounds read low 0.988 | S. cerevisiae deletion strains, locus YLR262C, strain YPT6 (second series), active compounds read low 0.993 | S. cerevisiae deletion strains, locus YLR262C, strain YPT6, active compounds read low 0.988 | S. cerevisiae deletion strains, locus YLR268W, strain sec22, active compounds read low 1.01 | S. cerevisiae deletion strains, locus YLR320W, strain mms22, active compounds read low 0.974 | S. cerevisiae deletion strains, locus YLR330W, strain CHS5, active compounds read low 0.997 | S. cerevisiae deletion strains, locus YLR342W, strain FKS1 (second series), active compounds read low 1.03 | S. cerevisiae deletion strains, locus YLR342W, strain FKS1, active compounds read low 0.982 | S. cerevisiae deletion strains, locus YLR357W, strain rsc2, active compounds read low 0.954 | S. cerevisiae deletion strains, locus YLR370C, strain arc18, active compounds read low 0.988 | S. cerevisiae deletion strains, locus YLR371W, strain rom2, active compounds read low 0.994 | S. cerevisiae deletion strains, locus YLR384C, strain iki3, active compounds read low 0.99 | S. cerevisiae deletion strains, locus YLR418C, strain cdc73, active compounds read low 0.973 | S. cerevisiae deletion strains, locus YML016C, strain PPZ1, active compounds read low 1.03 | S. cerevisiae deletion strains, locus YML032C, strain rad52, active compounds read low 0.976 | S. cerevisiae deletion strains, locus YML120C, strain ndi1, active compounds read low 0.983 | S. cerevisiae deletion strains, locus YML124C, strain tub3, active compounds read low 0.998 | S. cerevisiae deletion strains, locus YMR058W, strain fet3, active compounds read low 0.983 | S. cerevisiae deletion strains, locus YMR078C, strain ctf18, active compounds read low 0.991 | S. cerevisiae deletion strains, locus YMR125W, strain sto1, active compounds read low 0.993 | S. cerevisiae deletion strains, locus YMR129W, active compounds read low 0.976 | S. cerevisiae deletion strains, locus YMR205C, strain PFK2, active compounds read low 0.926 | S. cerevisiae deletion strains, locus YMR223W, strain ubp8, active compounds read low 0.971 | S. cerevisiae deletion strains, locus YMR231W, strain pep5, active compounds read low 0.986 | S. cerevisiae deletion strains, locus YMR263W, strain SAP30, active compounds read low 1 | S. cerevisiae deletion strains, locus YMR307W, strain GAS1, active compounds read low 0.922 | S. cerevisiae deletion strains, locus YNL067W, strain RPL9B, active compounds read low 1.01 | S. cerevisiae deletion strains, locus YNL071W, strain lat1, active compounds read low 0.991 | S. cerevisiae deletion strains, locus YNL128W, strain TEP1, active compounds read low 1.01 | S. cerevisiae deletion strains, locus YNL153C, strain GIM3, active compounds read low 0.999 | S. cerevisiae deletion strains, locus YNL209W, strain ssb2, active compounds read low 0.99 | S. cerevisiae deletion strains, locus YNL233W, strain BNI4, active compounds read low 1 | S. cerevisiae deletion strains, locus YNL248C, strain rpa49, active compounds read low 0.995 | S. cerevisiae deletion strains, locus YNL250W, strain rad50, active compounds read low 0.981 | S. cerevisiae deletion strains, locus YNL271C, strain bni1, active compounds read low 1 | S. cerevisiae deletion strains, locus YNL298W, strain CLA4, active compounds read low 0.976 | S. cerevisiae deletion strains, locus YNL307C, strain MCK1, active compounds read low 0.99 | S. cerevisiae deletion strains, locus YNL322C, strain KRE1 (second series), active compounds read low 0.978 | S. cerevisiae deletion strains, locus YNL322C, strain KRE1, active compounds read low 0.997 | S. cerevisiae deletion strains, locus YNR049C, strain mso1, active compounds read low 0.981 | S. cerevisiae deletion strains, locus YNR052C, strain pop2, active compounds read low 0.995 | S. cerevisiae deletion strains, locus YOL006C, strain TOP1, active compounds read low 1.03 | S. cerevisiae deletion strains, locus YOL012C, strain htz1 0.932 | S. cerevisiae deletion strains, locus YOL147C, strain pex11, active compounds read low 0.99 | S. cerevisiae deletion strains, locus YOR001W, strain rrp6, active compounds read low 1.01 | S. cerevisiae deletion strains, locus YOR061W, strain CKA2, active compounds read low 1.02 | S. cerevisiae deletion strains, locus YOR069W, strain VPS5, active compounds read low 1.02 | S. cerevisiae deletion strains, locus YOR070C, strain gyp1, active compounds read low 0.987 | S. cerevisiae deletion strains, locus YOR080W, strain dia2, active compounds read low 0.977 | S. cerevisiae deletion strains, locus YOR083W, strain WHI5, active compounds read low 1.01 | S. cerevisiae deletion strains, locus YOR106W, strain vam3, active compounds read low 0.999 | S. cerevisiae deletion strains, locus YOR136W, strain idh2, active compounds read low 0.981 | S. cerevisiae deletion strains, locus YOR144C, strain elg1, active compounds read low 1 | S. cerevisiae deletion strains, locus YOR184W, strain ser1, active compounds read low 0.979 | S. cerevisiae deletion strains, locus YOR265W, strain rbl2, active compounds read low 0.997 | S. cerevisiae deletion strains, locus YOR270C, strain vph1, active compounds read low 0.948 | S. cerevisiae deletion strains, locus YOR290C, strain snf2, active compounds read low 0.947 | S. cerevisiae deletion strains, locus YOR316C, strain cot1, active compounds read low 0.994 | S. cerevisiae deletion strains, locus YPL051W, strain arl3, active compounds read low 1.02 | S. cerevisiae deletion strains, locus YPL055C, strain LGE1, active compounds read low 1.02 | S. cerevisiae deletion strains, locus YPL078C, strain atp4, active compounds read low 0.989 | S. cerevisiae deletion strains, locus YPL106C, strain sse1, active compounds read low 0.985 | S. cerevisiae deletion strains, locus YPL240C, strain hsp82, active compounds read low 0.961 | S. cerevisiae deletion strains, locus YPL241C, strain CIN2, active compounds read low 0.972 | S. cerevisiae deletion strains, locus YPR119W, strain clb2, active compounds read low 0.993 | S. cerevisiae deletion strains, locus YPR141C, strain kar3, active compounds read low 0.986 | S. cerevisiae deletion strains, locus YPR163C, strain tif3, active compounds read low 0.998 | S. cerevisiae deletion strains, locus YPR167C, strain met16, active compounds read low 1 | S. cerevisiae deletion strains, strain wtn01, active compounds read low 1.01 | S. cerevisiae strains, strain wild type, active compounds read low 1.04
